Assay outcomes: PubChem BioAssay, National Center for Advancing Translational Sciences (NCATS)
FLuc inh = inhibitors of firefly (Photinus pyralis) luciferase | purified P. pyralis luciferase, luminescence, biochemical | Potency, µM (doses to about 115 µM), most hits filed as inhibitors | actives 2.5% (n = 76,000) | AID 1347043; also: nearly all actives have a fitted effect of over 65% in size
Target sequence (P08659 whole entry, looked up): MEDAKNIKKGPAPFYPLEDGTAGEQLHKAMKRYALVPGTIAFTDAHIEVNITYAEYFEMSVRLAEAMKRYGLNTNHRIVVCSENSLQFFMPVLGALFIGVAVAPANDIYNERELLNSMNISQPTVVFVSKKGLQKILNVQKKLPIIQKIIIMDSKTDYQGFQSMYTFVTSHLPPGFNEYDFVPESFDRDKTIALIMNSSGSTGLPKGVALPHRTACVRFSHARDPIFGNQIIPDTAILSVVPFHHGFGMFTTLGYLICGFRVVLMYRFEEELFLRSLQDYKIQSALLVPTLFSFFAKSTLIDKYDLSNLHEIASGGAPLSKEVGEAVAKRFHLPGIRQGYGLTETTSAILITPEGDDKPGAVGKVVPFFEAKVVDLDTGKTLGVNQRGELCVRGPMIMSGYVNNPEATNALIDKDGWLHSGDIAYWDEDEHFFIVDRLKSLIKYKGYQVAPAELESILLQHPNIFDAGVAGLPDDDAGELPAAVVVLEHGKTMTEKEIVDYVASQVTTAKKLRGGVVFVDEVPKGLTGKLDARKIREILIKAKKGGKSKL
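FLuc 10nM, D-luciferin 10uM, ATP 10uM, Mg acetate 10mM, Tris acetate pH 7.5, Tween/BSA; cpd qHTS; enzyme added last; CCD luminescence.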
hNpr1 antagonist = human Npr1 receptor antagonism; P16066; HEK293 hNpr1 GloSensor cGMP, ANP-stimulated luminescence; Potency, µM (series often up to 46.3 µM), most hits filed as inhibitors; actives 1.6% (n = 76,000); AID 1347048; calls by dose curve; also: nearly all actives have a fitted effect of over 60% in size
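HEK293 cells stably expressing human Npr1 and cGMP GloSensor pGS-40F, loaded 2 h with 2% GloSensor reagent, given compound 30 min at room temperature. Luminescence read before and 20 min after 0.1 nM hNppA.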
GPT2 inhibitor = GPT2 alanine aminotransferase inhibition | Q8TD30 | Recombinant GPT2, coupled pyruvate oxidase/HRP Amplex Red fluorescence | Potency, µM (highest dose often 57.7 µM), actives largely listed as inhibitors | actives 0.25% (n = 100,000) | AID 1671188; also: nearly all actives have a fitted effect of over 60% in size
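GPT2 10ng/uL, a-KG 250uM, L-Ala 2mM, HEPES pH7.5 + 0.0001% Tween; 30 min RT. Then Amplex mix (PO/HRP/ThPP), 30 min RT dark, fluorescence. AOA 50uM used as positive control.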
HEK293 tox = kills HEK 293 cells | HEK 293 viability, ATP luminescence (CellTiter-Glo), 48-72 h | Potency, µM (series often up to 115 µM), actives largely listed as inhibitors | actives 6.6% (n = 94,000); also: nearly all actives have a fitted effect of over 60% in size
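Pintool-delivered compounds were incubated with HEK 293 cells (250 cells/well) at 37 degree Celsius for 48 or 72 hr. ATP-dependent luminescence (CellTiter-Glo) then reported remaining viable cells.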
NIH3T3 tox = NIH 3T3 cell cytotoxicity; NIH 3T3 viability, CellTiter-Glo ATP luminescence, 48-72 h; Potency, µM (series often up to 96.7 µM), actives largely listed as inhibitors; actives 4.3% (n = 94,000); AID 1345082; also: nearly all actives have a fitted effect of over 55% in size
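Cells were seeded at 400 per well, treated with pin-transferred compound, and kept 48 or 72 hr at 37 °C before CellTiter-Glo addition and luminescence imaging of cellular ATP.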
NPR1 antag cnf = confirmation of human Npr1 natriuretic peptide receptor antagonists; shares compounds with hNpr1 antagonist; HEK293 hNpr1 cGMP GloSensor luminescence, ANP-stimulated; Potency, µM (doses to about 57.6 µM), hits mostly inhibitors; actives 76% (n = 1,400); calls by dose curve; also: nearly all actives have a fitted effect of over 70% in size
Npr2 selectivity = antagonizes human Npr2, subtype selectivity check. shares compounds with hNpr1 antagonist. HEK293 hNpr2 GloSensor cGMP luminescence, CNP-stimulated. Potency, µM (doses to about 57.6 µM), actives largely listed as inhibitors. actives 67% (n = 1,400); calls by dose curve; also: nearly all actives have a fitted effect of over 70% in size
FLuc counter = counter-screen for Npr1 antagonists: firefly luciferase inhibitors; shares compounds with hNpr1 antagonist; purified FLuc enzyme, luminescence, Km substrate; Potency, µM (top dose mostly 57.6 µM), most hits filed as inhibitors; actives 0.7% (n = 1,400); AID 1347047
GloSensor cGMP = counter-screen for Npr1 antagonists: GloSensor control cell line; shares compounds with hNpr1 antagonist; Potency, µM (highest dose often 57.6 µM), actives largely listed as inhibitors; AID 1347051; actives 69% (n = 1,400); HEK293 GloSensor cGMP, SNP-stimulated, luminescence; calls by dose curve; also: nearly all actives have a fitted effect of over 70% in size
Large screens that a line does not name were inactive (follow-up assays come after a bar, where shown). Most compounds without a hit are left out; they make up all but 10% or so of the library. Unless noted, calls follow the shape of the dose curve; as a rule, active = well fitted curve in the direction sought with a large enough effect; inconclusive = small, poorly fitted or top-dose-only effect, or another doubt; inactive = no such curve, though single readings can be large; an effect the other way counts as inactive or inconclusive.

COc1ccc(C(=O)N2CCC3(CC2)N=C(c2ccc(Cl)cc2)NO3)cc1	hNpr1 antagonist 10µM, HEK293 tox inconclusive | NPR1 antag cnf 17µM | Npr2 selectivity 19µM | FLuc counter inactive | GloSensor cGMP 9.7µM
CCN1c2cc(C(=O)NCc3cc(F)cc(F)c3)ccc2C(=O)N2CCCCCC21 (centres undefined)	HEK293 tox inconclusive, NIH3T3 tox inconclusive
CN1CCc2[nH]cnc2C12CCN(C(=O)CN1C(=O)CNC1=O)CC2	none
CCNC(=O)OC1CN(C(=O)c2cc3ccccc3s2)CCC(=O)N(C)c2ccccc21 (centres undefined)	HEK293 tox inconclusive (no result: FLuc inh, hNpr1 antagonist)
Cc1ccc([C@H]2C[C@@H](O)[C@@H](O)[C@@H]2NC(=O)C2CCOCC2)cc1	none
COc1ccc(Nc2cnc3ccc(N4CCOCC4)nn23)cn1	GPT2 inhibitor inconclusive, HEK293 tox inconclusive, NIH3T3 tox inconclusive
CC(C)C(=O)NCC1CN(Cc2ccccc2)C(=O)c2c(ccnc2-c2ccc(OCC(=O)O)cc2)O1 (centres undefined)	hNpr1 antagonist 5.6µM, HEK293 tox 25µM, NIH3T3 tox inconclusive | NPR1 antag cnf 5.4µM | Npr2 selectivity 6.1µM | FLuc counter inactive | GloSensor cGMP 4.8µM
O=C(c1nc(-c2cc(Cl)cc(Cl)c2)c2ccccn12)N1CCOCC1	HEK293 tox inconclusive
Cc1nn2c(c1-c1cccnc1N1CCOCC1)N(C(=O)c1cc3ccccc3n1C)CCC2	NIH3T3 tox inconclusive
COc1ccc(C(=O)N[C@@H]2CCC[C@@H]2C(=O)N(C)C)cn1	none
CCCCOc1ccc(C(=O)N2CCC(Cc3nc(-c4ccccc4)no3)CC2)cc1	hNpr1 antagonist 10µM, HEK293 tox inconclusive, NIH3T3 tox inconclusive | NPR1 antag cnf 17µM | Npr2 selectivity 14µM | FLuc counter inactive | GloSensor cGMP 12µM
COc1cccc(C(=O)Nc2cc(-c3cccnc3)nn2-c2ccccc2)c1	HEK293 tox inconclusive, NIH3T3 tox inconclusive (no result: FLuc inh, hNpr1 antagonist)
CCc1ccc(NC(=O)c2ccc3c(c2)N(C)C2CCCCCN2C3=O)cc1 (centres undefined)	FLuc inh inconclusive, HEK293 tox inconclusive
Cc1noc(C)c1-c1cc(-c2ccncc2)cn2cncc12	HEK293 tox inconclusive, NIH3T3 tox inconclusive
O=C(O)C[C@@H]1CCN(C(=O)Nc2ccc(C(F)(F)F)cc2)C[C@@H]1CCN1CCN(c2ccccn2)CC1	none
O=C(NCC12CCC=C1N(CC1CC1)C(=O)CC2)C1CCOCC1 (centres undefined)	none
CCOc1ccc(C(=O)N2CCC(Cc3nc(-c4cccc(OC)c4)no3)CC2)cc1	hNpr1 antagonist 7.1µM, HEK293 tox inconclusive, NIH3T3 tox inconclusive | NPR1 antag cnf 9.7µM | Npr2 selectivity 12µM | FLuc counter inactive | GloSensor cGMP 9.7µM
O=C(c1cc(-c2ccccc2F)cc2c1OCCN2Cc1cccnc1)N1CCC1	hNpr1 antagonist inconclusive, HEK293 tox inconclusive, NIH3T3 tox inconclusive | NPR1 antag cnf inconclusive | Npr2 selectivity inconclusive | FLuc counter inactive | GloSensor cGMP inactive
CC(=O)N1CCC[C@H](n2c(=O)n(C)c3cccnc32)C1	none
Cn1ncc2c(C(=O)NCc3cccc(C(F)(F)F)c3)cc(-c3cccnc3)nc21	HEK293 tox inconclusive, NIH3T3 tox inconclusive (no result: FLuc inh, hNpr1 antagonist)
Cc1cc(F)ccc1NC(=O)c1cc2n(n1)CC(c1ccc(Cl)cc1)OC2 (centres undefined)	hNpr1 antagonist 16µM, HEK293 tox inconclusive, NIH3T3 tox inconclusive | NPR1 antag cnf 27µM | Npr2 selectivity 22µM | FLuc counter inactive | GloSensor cGMP 24µM
CCc1ccc(NC(=O)c2cc3n(n2)CC(c2ccc(Cl)cc2)OC3)cc1 (centres undefined)	hNpr1 antagonist 11µM, HEK293 tox inconclusive, NIH3T3 tox inconclusive | NPR1 antag cnf 22µM | Npr2 selectivity inconclusive | FLuc counter inactive | GloSensor cGMP inconclusive
O=C(Nc1cnc(-c2ccccc2)nc1)c1cccc(F)c1	FLuc inh inconclusive
CCNC(=O)Cc1c[nH]c2ncc(-c3ccccc3C)cc12	hNpr1 antagonist 18µM, HEK293 tox inconclusive, NIH3T3 tox inconclusive | NPR1 antag cnf 31µM | Npr2 selectivity 31µM | FLuc counter inactive | GloSensor cGMP 28µM
CCn1c(C2CCCN(C(=O)NC(C)C)C2)nn(C)c1=O (centres undefined)	none
Cc1cc(CNC(=O)c2cc(C(C)C)nn2C)c2[nH]c(C)c(C)c2c1	hNpr1 antagonist 7.1µM, HEK293 tox 40µM, NIH3T3 tox inconclusive | NPR1 antag cnf 6.9µM | Npr2 selectivity 6.9µM | FLuc counter inactive | GloSensor cGMP 4.8µM
CC(C)(C)c1ccc(C(=O)N2CCC(c3n[nH]c(=O)n3Cc3ccc(F)cc3)CC2)cc1	hNpr1 antagonist 11µM, HEK293 tox inconclusive, NIH3T3 tox inconclusive | NPR1 antag cnf 24µM | Npr2 selectivity 22µM | FLuc counter inactive | GloSensor cGMP 22µM
CS(=O)(=O)N1C[C@@H]2OCC(=O)N(Cc3ccccc3)[C@@H]2C1	none
CC(C)Cn1cncc1CN1CCC2(CC1)C(C(=O)O)CC(=O)N2C (centres undefined)	none
COc1ccc(NC2CCCN(C(=O)c3cc(C(C)=O)n[nH]3)C2)cc1OC (centres undefined)	GPT2 inhibitor inconclusive
